Hits are enriched below; roughly 10% of the tested compounds scored in any of these assays.
RORg inh = ROR gamma (mouse) transcription inhibition; P51450; Drosophila S2 Gal4-RORgamma UAS-luciferase reporter, 20 h; Potency, µM (titrated, usually from 53.6 µM), without a hit: at the top dose activity change, negative = inhibition, actives largely listed as inhibitors; 310,000 tested, 5.4% active; also: % is scaled to controls: 0 for no effect and ±100 for the full control effect; nearly all actives have a fitted effect of over 60% in size
Target sequence (P51450 whole entry, looked up, the tested form may be a part): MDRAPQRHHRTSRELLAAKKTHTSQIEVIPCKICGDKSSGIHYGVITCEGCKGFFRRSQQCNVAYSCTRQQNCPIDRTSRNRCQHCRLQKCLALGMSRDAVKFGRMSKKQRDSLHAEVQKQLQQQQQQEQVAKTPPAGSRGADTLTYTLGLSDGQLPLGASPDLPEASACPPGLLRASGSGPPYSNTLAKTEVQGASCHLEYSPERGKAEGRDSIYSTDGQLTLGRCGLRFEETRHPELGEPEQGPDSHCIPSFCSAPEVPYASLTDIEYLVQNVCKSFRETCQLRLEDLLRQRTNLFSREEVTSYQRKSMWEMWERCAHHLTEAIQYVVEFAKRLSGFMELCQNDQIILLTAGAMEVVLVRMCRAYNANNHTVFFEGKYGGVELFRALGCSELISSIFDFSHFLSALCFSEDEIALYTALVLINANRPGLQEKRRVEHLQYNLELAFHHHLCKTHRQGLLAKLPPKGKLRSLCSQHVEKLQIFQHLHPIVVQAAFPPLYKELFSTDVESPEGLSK
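A Gal4/UAS one-hybrid system in insect cells: metallothionein-promoter Gal4–ROR gamma fusion plus Photinus luciferase reporter. Copper sulfate 700 uM final, 20 hr ambient incubation, luminescent detection after 10 min with reagent.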
MCF10A rerep = induces DNA re-replication in MCF 10a normal breast cells; MCF 10A DNA re-replication, Hoechst nuclear intensity, 48 h; Potency, µM (top dose mostly 46.1 µM), inactives show top-dose activity, positive = re-replication, actives largely listed as activators; AID 624296; 350,000 tested, 2.9% active; also: % of control where 0% means no effect; nearly all actives have a fitted effect of over 50% in size
SW480 rereplic = DNA re-replication induction in SW480 cells; SW480 DNA re-replication, Hoechst DNA content imaging, 48 h; Potency, µM (highest dose often 46.1 µM), for the others: top-dose re-replication activation, hits mostly activators; 340,000 tested, 1.8% active; AID 624297; also: % of control where 0% means no effect; nearly all actives have a fitted effect of over 55% in size
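Image-based read-out: total Hoechst fluorescence of nuclei (405 nm excitation, 500-530 nm emission), with hits raising the fraction of high-intensity nuclei. SW480 colon cells incubated 48 hr with compounds at 37 C.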
Gal4-VP16 FLuc = counter-screen for ROR gamma inhibitors: Gal4-VP16 reporter; 310,000 tested, 3.5% active; Drosophila S2 Gal4-VP16 UAS-luciferase, luminescence, 20 h; Potency, µM (titrated, usually from 53.6 µM), for inactives: at the highest dose activity, negative = inhibition, hits mostly inhibitors; AID 2546;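 also: Gal4-VP16 expression switched on by copper sulfate through the metallothionein promoter; % is scaled to controls: 0 for no effect and ±100 for the full control effect; nearly all actives have a fitted effect of over 50% in size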
ELG1 DNA repair = blocks ELG1-dependent DNA repair in HEK293T cells. Potency, µM (top dose mostly 46.1 µM), for inactives: at the highest dose activity change, negative = inhibition, actives largely listed as inhibitors. HEK293T ELG1-luciferase reporter, luminescence, 16 h; DNA damage induced by 5-fluorouridine. 330,000 tested, 2.3% active; also: % is scaled to controls: 0 for no effect and ±100 for the full control effect; nearly all actives have a fitted effect of over 55% in size
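HEK293T cells expressing luciferase-tagged ELG1 (2,000/well) received 5-Fluorouridine plus compound or DMSO for 16 hr at 37 °C. Luciferase was read by ONE-Glo luminescence after 30 min at room temperature.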
* hit, by the source's call; ? = inconclusive; . = not tested or not shown; [ ] = another dose, or the depositor's remark. Calls follow the shape of the dose curve; as a rule, active = well fitted curve in the direction sought with a large enough effect; inconclusive = small, poorly fitted or top-dose-only effect, or another doubt; inactive = no such curve, though single readings can be large; an effect the other way counts as inactive or inconclusive. Potency is read from the fitted curve at half-maximal effect.

SMILES | RORg inh | MCF10A rerep | SW480 rereplic | Gal4-VP16 FLuc | ELG1 DNA repair
O=[N+]([O-])/C(C=Nc1ccccc1O)=C\Nc1ccccc1O | -44.0% | ? | -5.6% | ? | -9.9%
COc1ccc(S(=O)(=O)Nc2ccc(F)c(Cl)c2)cc1OC | -15.9% | -0.8% | -1.2% | 7.08µM* | ?
Cc1ccc(S(=O)(=O)Nc2ccc(O)c3ccccc23)c(C)c1 | -42.1% | 20.6µM* | 1.3% | -16.6% | 16.4µM*
CCCN(CCC)C(=O)C1CCN(c2cc(C)nc3c(-c4ccc(OC)c(OC)c4)c(C)nn23)CC1 | -13.4% | 8.2% | -16.7% | -10.9% | 6.51µM*
O=C(CCS(=O)(=O)c1ccc(F)cc1)Nc1nc(-c2ccncc2)cs1 | 37.7% | 18.4µM* | ? | -14.2% | 4.8%
COc1cc2[nH]c(=S)n(C3CC3)c(=O)c2cc1OC | 3.55µM* | -3.7% | -4.9% | 17.8µM* | 9.2%
CCOC(=O)c1cc(C(=O)n2cc(Cl)cn2)nn1C | -7.1% | -2.0% | 0.2% | ? | -2.0%
O=c1c2ccccc2ncn1-c1ccc(Br)cc1[N+](=O)[O-] | -23.0% | ? | 5.8µM* | -9.0% | -2.7%
Cc1nc(CS(=O)(=O)c2ccc(Cl)cc2)cc(Sc2ccc(Cl)cc2)n1 | ? | 6.1% | -2.0% | 11.2µM* | 20.6µM*
COc1cc(/C=N/NC(=S)NC2CC3CC2C2C=CCC32)ccc1O (centres undefined) | 1.58µM* | -4.4% | ? | 4.47µM* | 2.9%
COCCN=C1N[C@@H](c2cccc(C(F)(F)F)c2)C(C(=O)OC)=C(C)N1Cc1ccccc1 | -6.1% | 0.6% | -1.9% | 3.6% | 8.2%
Cc1ccc(-c2cc(C(=O)Nc3ccccc3C)c3ccccc3n2)o1 | ? | ? | 1.4% | 12.6µM* | ?
COc1ccc([C@H]2CC(=O)C=C(c3ccc(OC)c(F)c3)C2)cc1 | . | -30.1% | -5.4% | . | ?
COc1cc(C)c(C2NC(=O)c3ccccc3N2)cc1C (centres undefined) | . | 7.31µM* | 7.31µM* | . | .
O=C(CN1CCCc2ccccc21)N/N=C/c1ccc(O)cc1O | ? | ? | ? | 22.4µM* | ?
COc1ccccc1CCC(=O)OCc1csc(CC(=O)Nc2ccccc2C)n1 | . | -0.4% | ? | . | -1.1%
CCc1ccc(OCCOCC(O)CN2CCN(Cc3ccc(Cl)cc3)CC2)cc1 (centres undefined) | ? | 14.6µM* | ? | ? | -16.5%
COCCn1c(SCC(=O)N2CCC(C)CC2)nc2c(c1=O)SCC2 | 34.5% | 2.0% | 0.1% | -9.2% | -4.0%
CCC/C=C1/CCCOC(C(=O)NCCOC)(C(F)(F)F)C1 (centres undefined) | -4.6% | . | . | -17.3% | .
Nc1ccc(-n2nncc2-c2ccc(Cl)cc2)cc1 | 12.4% | -20.9% | -0.8% | 4.7% | 1.9%
CCS(=O)(=O)N1Cc2ccccc2CC1C(=O)Nc1nc2c(C)cccc2s1 (centres undefined) | 3.55µM* | -32.3% | 6.9% | 5.62µM* | ?
CCc1ccc(C(C)NC(=O)C2CCCC2)cc1 (centres undefined) | -18.1% | 10.9% | -1.0% | -3.3% | -2.8%
Cc1cc(C)n(-c2nnc(C)n2/N=C/c2ccco2)n1 | -4.1% | 11.1% | 2.0% | 7.3% | -9.6%
O=C(Cc1ccc(F)cc1)NCC1CCCO1 (centres undefined) | 11.2µM* | 3.1% | -20.3% | -21.2% | 17.8%
O=C(Cc1ccc(-n2c(=O)c3ccccc3n(Cc3ccccc3F)c2=O)cc1)NCC1CCCO1 (centres undefined) | 3.0%[10 µM] | ? | 30.1% | -4.6% | ?
Cc1cc(C)cc(OCCCn2ccnc2)c1 | . | -0.5% | 3.0% | . | 2.9%
Cc1cccc(N2CCN(C(=O)C3CCN(S(=O)(=O)N4CCOCC4)CC3)CC2)c1C | 24.5% | 12.5% | -26.1% | -5.1% | 18.3µM*
COc1ccc(-n2nc(C(=O)c3cccs3)cc(-c3nc4ccccc4[nH]3)c2=N)cc1 | 3.16µM* | 6.6% | ? | 3.55µM* | ?
O=C(C[C@@H]1C/C=C\C[C@@H](Cc2ccc(F)cc2)C(=O)OC[C@@H](Cc2ccccc2)NC1=O)N[C@H](CO)Cc1ccccc1 | . | 4.4% | 9.3% | . | 8.1%
O=C1c2ccc3c4c(ccc(c24)C(=O)N1Cc1cccnc1)C(=O)N(Cc1cccnc1)C3=O | -16.3% | . | . | -1.5% | 0.2%

High-throughput results as filed in PubChem BioAssay.
